{"source": "PubChem BioAssay", "key": {"[1]": {"test_system": "Human papillomavirus type 1a protein E7 (residues 44-93)", "experiment": "HPV1a E7 fragment binders on microarrays, primary screen, biochemical, small-molecule microarray, residues 44-93, 635 nm fluorescence (AID 1108);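 also: E7 fragment applied at 1 µg/mL in TBST for 1 h at 4 C; score combines spot fluorescence with its signal to noise ratio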", "settings": "small-molecule microarray binding, fluorescence 635 nm; higher = more signal"}, "[2]": {"experiment": "modulators of HCV replicon luciferase signal, primary screen, HCV replication inhibitor project, Huh7 cells, luciferase reporter (AID 1109);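 also: huh7 hepatoma cells harbouring a luciferase neomycin HCV replicon reporter; luciferase luminescence as measure of HCV replicon replication; test concentration not given here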", "settings": "48 h, higher = more signal"}, "[3]": {"target": "Left-right determination factor 2 (Homo sapiens) (UniProt O00292)", "sequence (O00292 whole entry, looked up)": "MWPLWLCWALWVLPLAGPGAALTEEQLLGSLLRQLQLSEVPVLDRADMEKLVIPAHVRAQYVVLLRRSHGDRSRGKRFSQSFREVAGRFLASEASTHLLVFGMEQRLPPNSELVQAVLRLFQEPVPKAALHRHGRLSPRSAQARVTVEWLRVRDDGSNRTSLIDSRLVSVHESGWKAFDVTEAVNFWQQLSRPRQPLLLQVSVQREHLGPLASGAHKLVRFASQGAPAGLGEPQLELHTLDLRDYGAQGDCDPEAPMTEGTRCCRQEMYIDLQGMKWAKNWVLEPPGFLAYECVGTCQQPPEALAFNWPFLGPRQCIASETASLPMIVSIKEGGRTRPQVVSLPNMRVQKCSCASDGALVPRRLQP", "experiment": "LEFTY2 binders on small-molecule microarrays, primary screen, biochemical, small-molecule microarray, 635 nm fluorescence scan (AID 1110)", "settings": "LEFTY2 binding, higher = more signal"}, "[4]": {"target": "Calmodulin-1 (Homo sapiens) (UniProt P0DP23)", "experiment": "CALM1 binders on microarrays, EGTA buffer, profiling panel, biochemical, small-molecule microarray, Cy5-labelled CALM1 (AID 1111);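 also: labelled calmodulin applied in Tris saline Tween buffer holding calcium plus EGTA and DTT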", "settings": "Cy5-CALM1 binding fluorescence, higher = more signal"}, "[5]": {"target": "Calmodulin-1 (Homo sapiens) (UniProt P0DP23)", "experiment": "calcium-bound CALM1 binders on microarrays, profiling panel, artefact control for SMM control-protein annotation, biochemical, small-molecule microarray, Cy5-labelled CALM1, plus calcium (AID 1112);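 also: score merges spot fluorescence with signal to noise from triplicate slides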", "settings": "Cy5-CALM1 binding fluorescence, higher = more signal"}, "[6]": {"experiment": "small-molecule microarray binders of probe aWnt5a, primary screen, biochemical, biotinylated probe, 635/667 nm fluorescence (AID 1113);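 also: score merges 667 nm fluorescence intensity with signal-to-noise per printed feature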", "settings": "higher = more signal"}, "[7]": {"experiment": "small-molecule microarray binders of probe aShh, primary screen, biochemical, biotinylated probe, 635/667 nm fluorescence (AID 1114);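 also: probe is biotin-labelled aShh protein from a stem cell growth factor screen; measures binding of labelled protein to compounds printed on the slide; score merges feature fluorescence at 667 nm with signal-to-noise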", "settings": "higher = more signal"}, "[8]": {"experiment": "small-molecule microarray binders of probe aNog, primary screen, biochemical, biotinylated probe, 635/667 nm fluorescence (AID 1115);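 also: probe is biotinylated aNog protein used at 0.15 µg/mL for 1 h at 4 C; z-score combines 667 nm fluorescence of each spot with its signal to noise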", "settings": "higher = more signal"}, "[9]": {"target": "Torsin-1A-interacting protein 1 (Homo sapiens) (UniProt Q5JTV8)", "sequence (Q5JTV8 whole entry, looked up)": "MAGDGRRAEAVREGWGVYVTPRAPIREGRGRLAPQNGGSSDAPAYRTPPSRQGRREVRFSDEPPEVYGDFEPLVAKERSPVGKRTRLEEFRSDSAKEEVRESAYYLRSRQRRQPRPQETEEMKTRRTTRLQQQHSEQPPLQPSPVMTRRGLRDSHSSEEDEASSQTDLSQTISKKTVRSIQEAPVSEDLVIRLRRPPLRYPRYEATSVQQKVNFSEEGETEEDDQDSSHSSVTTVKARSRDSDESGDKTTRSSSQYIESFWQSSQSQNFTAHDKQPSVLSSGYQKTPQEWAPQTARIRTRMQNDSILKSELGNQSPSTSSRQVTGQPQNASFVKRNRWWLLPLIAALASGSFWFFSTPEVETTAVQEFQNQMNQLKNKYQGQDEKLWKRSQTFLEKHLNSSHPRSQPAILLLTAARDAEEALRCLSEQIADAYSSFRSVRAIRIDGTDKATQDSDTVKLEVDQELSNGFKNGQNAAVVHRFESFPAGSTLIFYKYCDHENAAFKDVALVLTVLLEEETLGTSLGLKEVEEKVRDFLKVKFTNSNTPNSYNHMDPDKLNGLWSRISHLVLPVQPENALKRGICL", "experiment": "LAP1 binders from COS7 cell lysate, primary screen, small-molecule microarray, 635/667 nm fluorescence (AID 1116)", "settings": "COS7-hLAP1 lysate binding, 635 nm fluorescence, higher = more signal"}, "[10]": {"target": "Alpha-bungarotoxin (Bungarus multicinctus) (UniProt P60615)", "sequence (P60615 whole entry, looked up)": "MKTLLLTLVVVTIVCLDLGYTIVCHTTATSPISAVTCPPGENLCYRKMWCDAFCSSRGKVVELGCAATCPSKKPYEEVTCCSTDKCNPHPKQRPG", "experiment": "alpha-bungarotoxin binders on microarray, profiling panel, artefact control for SMM control protein annotation, biochemical, small-molecule microarray, Alexa647 label, 635/667 nm fluorescence (AID 1117)", "settings": "alpha-BTX-A647 binding fluorescence, higher = more signal"}}}
{"smiles": "COCCOC(=O)N1C(=O)[C@@]2(c3cc(C#CCCO)ccc31)[C@H](C(=O)N1CCN(c3ncccn3)CC1)[C@H]1C(=O)O[C@H](c3ccccc3)[C@H](c3ccccc3)N1[C@@H]2c1ccccc1OCCO", "values": [{"measurement": "composite z-score", "setting": "[1]", "result": 1.37}, {"measurement": "z-score", "setting": "[2]", "result": -1.86}, {"measurement": "composite z-score", "setting": "[3]", "result": 0.56}, {"measurement": "composite z-score", "setting": "[4]", "result": 1.72}, {"measurement": "composite z-score", "setting": "[5]", "result": 0.55}, {"measurement": "composite z-score", "setting": "[6]", "result": -0.0614}, {"measurement": "composite z-score", "setting": "[7]", "result": -0.214}, {"measurement": "composite z-score", "setting": "[8]", "result": 0.207}, {"measurement": "composite z-score", "setting": "[9]", "result": 0.249}, {"measurement": "composite z-score", "setting": "[10]", "result": 0.64}]}
{"smiles": "Cc1ccc(S[C@]2(C(=O)NC(C)C)CC(=O)N(Cc3ccccc3Cl)[C@@H]2c2ccc(CO)cc2I)cc1", "values": [{"measurement": "composite z-score", "setting": "[1]", "result": 0.472}, {"measurement": "z-score", "setting": "[2]", "result": -2.47}, {"measurement": "composite z-score", "setting": "[3]", "result": -2.08}, {"measurement": "composite z-score", "setting": "[4]", "result": 0.0453}, {"measurement": "composite z-score", "setting": "[5]", "result": -0.174}, {"measurement": "composite z-score", "setting": "[6]", "result": -0.252}, {"measurement": "composite z-score", "setting": "[7]", "result": -0.283}, {"measurement": "composite z-score", "setting": "[8]", "result": -0.158}, {"measurement": "composite z-score", "setting": "[9]", "result": -0.252}, {"measurement": "composite z-score", "setting": "[10]", "result": 1.33}]}
{"smiles": "CN(C)C(=O)[C@@]1(Cc2ccccc2CN=[N+]=[N-])N=C(c2ccc(OCCCO)cc2)O[C@H]1c1ccccc1", "values": [{"measurement": "composite z-score", "setting": "[1]", "result": 0.993}, {"measurement": "z-score", "setting": "[2]", "result": -2.96}, {"measurement": "composite z-score", "setting": "[3]", "result": -0.498}, {"measurement": "composite z-score", "setting": "[4]", "result": 0.691}, {"measurement": "composite z-score", "setting": "[5]", "result": 0.46}, {"measurement": "composite z-score", "setting": "[6]", "result": 0.0077}, {"measurement": "composite z-score", "setting": "[7]", "result": -0.0243}, {"measurement": "composite z-score", "setting": "[8]", "result": 1.83}, {"measurement": "composite z-score", "setting": "[9]", "result": 1.43}, {"measurement": "composite z-score", "setting": "[10]", "result": 1.33}]}
{"smiles": "CC(C)(C)C(=O)N[C@@H](c1ccc(Cl)cc1)[C@]1(C)C[C@H]1C1CCCCC1", "values": [{"measurement": "composite z-score", "setting": "[1]", "result": 1.19}, {"measurement": "z-score", "setting": "[2]", "result": -0.409}, {"measurement": "composite z-score", "setting": "[3]", "result": -0.487}, {"measurement": "composite z-score", "setting": "[4]", "result": 1.27}, {"measurement": "composite z-score", "setting": "[5]", "result": 1.1}, {"measurement": "composite z-score", "setting": "[6]", "result": 0.197}, {"measurement": "composite z-score", "setting": "[7]", "result": 0.838}, {"measurement": "composite z-score", "setting": "[8]", "result": 2.13}, {"measurement": "composite z-score", "setting": "[9]", "result": 1.94}, {"measurement": "composite z-score", "setting": "[10]", "result": 2.02}]}
{"smiles": "CCCCc1cn(C[C@H](Cc2ccccc2)NC(=O)N[C@H](CO)CCc2oc(C(C)=O)c(C(=O)OC)c2C(=O)OC)nn1", "values": [{"measurement": "composite z-score", "setting": "[1]", "result": 1.39}, {"measurement": "z-score", "setting": "[2]", "result": -0.639}, {"measurement": "composite z-score", "setting": "[3]", "result": 1.26}, {"measurement": "composite z-score", "setting": "[4]", "result": 0.451}, {"measurement": "composite z-score", "setting": "[5]", "result": -0.693}, {"measurement": "composite z-score", "setting": "[6]", "result": -0.0045}, {"measurement": "composite z-score", "setting": "[7]", "result": 0.184}, {"measurement": "composite z-score", "setting": "[8]", "result": -0.0965}, {"measurement": "composite z-score", "setting": "[9]", "result": 0.644}, {"measurement": "composite z-score", "setting": "[10]", "result": 0.463}]}
{"smiles": "C=CC[C@]1(C(=O)NCCCOC)N=C(c2ccc(OCCCO)cc2)O[C@H]1c1ccccc1N=[N+]=[N-]", "values": [{"measurement": "composite z-score", "setting": "[1]", "result": 1.05}, {"measurement": "z-score", "setting": "[2]", "result": -0.682}, {"measurement": "composite z-score", "setting": "[3]", "result": -0.338}, {"measurement": "composite z-score", "setting": "[4]", "result": 2.08}, {"measurement": "composite z-score", "setting": "[5]", "result": 0.312}, {"measurement": "composite z-score", "setting": "[6]", "result": 0.191}, {"measurement": "composite z-score", "setting": "[7]", "result": 0.535}, {"measurement": "composite z-score", "setting": "[8]", "result": 1.8}, {"measurement": "composite z-score", "setting": "[9]", "result": 1.47}, {"measurement": "composite z-score", "setting": "[10]", "result": 0.928}]}
{"smiles": "COC(=O)[C@@]1(Cc2ccc(F)cc2)[C@H]2c3cc(C(=O)N(C)C)n(Cc4ccc(S(C)(=O)=O)cc4)c3C[C@H]2CN1C(=O)c1ccccc1", "values": [{"measurement": "composite z-score", "setting": "[1]", "result": -0.164}, {"measurement": "z-score", "setting": "[2]", "result": -0.328}, {"measurement": "composite z-score", "setting": "[3]", "result": 0.213}, {"measurement": "composite z-score", "setting": "[4]", "result": 2.54}, {"measurement": "composite z-score", "setting": "[5]", "result": 0.497}, {"measurement": "composite z-score", "setting": "[6]", "result": -0.0125}, {"measurement": "composite z-score", "setting": "[7]", "result": 0.123}, {"measurement": "composite z-score", "setting": "[8]", "result": 1.84}, {"measurement": "composite z-score", "setting": "[9]", "result": 2.08}, {"measurement": "composite z-score", "setting": "[10]", "result": 0.15}]}
